From the supplement of paper PMC12350171
Counter-ions that a name gives are not always drawn.

Test system: Haemophilus parainfluenzae
Assay: growth AUC normalised to DMSO control (fraction of control); higher = less growth inhibition, active = hit call of the paper
Settings: 20 µM;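 active = AUC significantly below DMSO controls by Student t-fit with adjusted P under 0.01; inactive = not significantly reduced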
Method in brief: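 For the AUC endpoint, growth curves were integrated by the trapezoidal rule up to the exponential-to-stationary transition and normalised to DMSO controls on the same plate. The curves came from OD578 readings taken hourly for 24 h, in three biological replicates. Pathogens had been passaged anaerobically twice and inoculated at an OD578 of 0.01 into pre-reduced mGAM plates carrying 20 μM compound and 1% DMSO, sealed with breathable membranes. Medium for Haemophilus parainfluenzae also contained hemin and NAD.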

SMILES | growth AUC normalised to DMSO control
C1CCC(C(CC2CCCCN2)C2CCCCC2)CC1 (configuration not stated) [Perhexiline maleate] | 0.977 (inactive)
CC(C)NCC(O)c1cc(O)cc(O)c1 (configuration not stated) [Metaproterenol sulfate] | 0.99 (inactive)
COc1ccc([C@@H]2CC(=O)c3c(O)cc(O[C@@H]4O[C@H](CO[C@@H]5O[C@@H](C)[C@H](O)[C@@H](O)[C@H]5O)[C@@H](O)[C@H](O)[C@H]4O)cc3O2)cc1O [Hesperidin] | 1.07 (inactive)
O=C(O)CCc1nc(-c2ccccc2)c(-c2ccccc2)o1 [Oxaprozin] | 1.08 (inactive)
CN1C(=O)CC(c2ccccc2)C1=O (configuration not stated) [Phensuximide] | 1.01 (inactive)
Cc1ccc(N(CC2=NCCN2)c2cccc(O)c2)cc1 [Phentolamine hydrochloride] | 1.05 (inactive)
CCCCOc1cc(C(=O)OCCN(CC)CC)ccc1N [Benoxinate hydrochloride] | 1.01 (inactive)
